Compound activity: PubChem, several laboratories
Only some compounds are listed: those with a hit (about 22% of all), similar ones and a draw of the others.
Measles CPE: protection of cells from measles virus; Measles virus-infected cells, CPE protection, absorbance; protection (pct of control), % at 4 µM; 140,000 compounds, 1.5% hits; AID 841; in the data active = protection mostly above about 24%, no sharp cut-off; inactive = mostly below about 26%
CYP2C9 activ: increases human cytochrome P450 2C9 activity | P11712 | recombinant CYP2C9, luciferin-H conversion, luminescence; stronger effect = higher value; factor 1 = untreated enzyme, 0 = blocked | activation factor at 5 µM | 96,000 compounds, 1.4% hits | AID 1024;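 active = activation factor of 2 or more for CYP2C9 at a 5 µM dose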
CYP2C9 inh: inhibitors of human CYP2C9; CYP2C9 Supersomes, luciferin-H conversion, luminescence; inhibition, % at 5 µM; 96,000 compounds, 20% hits; AID 777; P11712;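 active = blocking of liver enzyme CYP2C9 beyond about 50% at 5 µM, limit read from the data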
CYP2C19 activ: increases human CYP2C19 enzyme activity; P33261; recombinant CYP2C19, luciferin-H EGE luminescence; stronger effect = higher value; 0 = fully inhibited enzyme, 1 = untreated enzyme; activation factor at 5 µM; 96,000 tested, under 10 active;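 active = activation factor of at least 2 at 5 µM in the primary screen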
Target sequence (P33261 whole entry, looked up): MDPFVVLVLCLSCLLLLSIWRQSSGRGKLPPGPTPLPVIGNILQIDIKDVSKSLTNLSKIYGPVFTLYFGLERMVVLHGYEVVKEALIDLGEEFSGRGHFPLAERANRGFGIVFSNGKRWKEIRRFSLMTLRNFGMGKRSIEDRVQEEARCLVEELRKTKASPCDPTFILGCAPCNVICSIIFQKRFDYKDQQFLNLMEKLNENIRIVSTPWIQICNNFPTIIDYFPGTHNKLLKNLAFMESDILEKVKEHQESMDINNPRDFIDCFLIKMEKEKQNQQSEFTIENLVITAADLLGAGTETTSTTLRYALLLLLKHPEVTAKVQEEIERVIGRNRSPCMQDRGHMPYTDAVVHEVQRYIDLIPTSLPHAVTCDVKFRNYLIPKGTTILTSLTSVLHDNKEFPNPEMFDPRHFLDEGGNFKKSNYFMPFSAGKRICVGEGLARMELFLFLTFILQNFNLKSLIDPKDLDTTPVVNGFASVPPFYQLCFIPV
CYP2C19 inhib: human CYP2C19 inhibition | P33261 | CYP2C19 Supersomes, luciferin-H EGE luminescence, 30 min | inhibition, % at 5 µM | 96,000 compounds, 21% hits | AID 778;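 active = CYP2C19 inhibition above a set limit at 5 µM in the primary screen, cut at about 50% in these data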
Of the large screens only hits and unclear results are named; the others gave an inactive call.

Cc1ccc(S(=O)(=O)N2CC(=O)Nc3ccccc32)cc1	none
CCN(CCO)c1ncnc2c1sc1nc(CC(C)C)c3c(c12)CC(C)(C)OC3	CYP2C9 inh 69
CCOc1ccc(NS(=O)(=O)c2ccc(N)cc2)cc1	CYP2C9 inh 69.8, CYP2C19 inhib 53.7
Cc1ccc(Cl)cc1NC(=O)COC(=O)C1CCCC1	CYP2C19 inhib 95.5
O=C(Nc1ccccc1Cl)c1cc(S(=O)(=O)N2CCOCC2)cs1	none
Cc1ccccc1NC(=O)c1cccc(N2C(=O)C3C4CCC(C4)C3C2=O)c1 (stereo not drawn)	CYP2C9 inh 56.6
CC(C)=C1C2CCC1C1C(=O)N(NC(=O)COc3ccc(Cl)c(C)c3)C(=O)C21 (stereo not drawn)	none
Cc1cc(C)nc(NC(=O)c2cccc([N+](=O)[O-])c2C)n1	none
CCOc1cc(/C=C2\C(=O)N(c3nc(-c4ccc(Br)cc4)cs3)N=C2c2ccccc2)ccc1O	CYP2C9 inh 87
O=S(=O)(c1ccc(-n2cnnn2)cc1)N(C1CCCCC1)C1CCCCC1	none
CCOc1ccc(Cl)cc1S(=O)(=O)N1CCN(c2ccc(F)cc2)CC1	CYP2C9 activ 2.4, CYP2C19 inhib 100
O=C(NNC(=S)NCc1ccccc1)c1ccc2c(c1)OCO2	none (no result: CYP2C9 activ, CYP2C9 inh, CYP2C19 activ, CYP2C19 inhib)
O=C(O)c1ccccc1SCC(=O)N1CCCCC1	Measles CPE 40
CCOc1ccc(-n2c(COc3ccc(C)cc3)nnc2SCC(N)=O)cc1	CYP2C19 inhib 91.2
C/C(NCc1cccnc1)=C(\C#N)C(=O)NCc1ccccc1	CYP2C19 inhib 81.9
Cc1cccnc1NCC(O)COc1ccccc1 (stereo not drawn)	none
COc1ccc(CCNC(=O)CCNS(=O)(=O)c2cccc3nsnc23)cc1OC	CYP2C19 inhib 72
Cc1nc(=O)c(-c2ccccc2)c(C)n1-c1ccc(S(N)(=O)=O)cc1	none
CN1CCN(c2nc(-c3ccccc3)c3cc(Cl)ccc3n2)CC1	none
CCCCOc1ccccc1C(=O)NCCCC(=O)O	none
CN(Cc1ccccc1)c1oc(-c2ccco2)nc1C#N	CYP2C9 inh 62, CYP2C19 inhib 59
O=C(c1cccc(S(=O)(=O)NCCOc2ccccc2)c1)N1CCN(c2ncccn2)CC1	CYP2C9 inh 87, CYP2C19 inhib 87
COc1ccccc1/C=C/C=N/N1CCN(Cc2ccccc2)CC1	none (no result: CYP2C9 activ, CYP2C9 inh, CYP2C19 activ, CYP2C19 inhib)
Cc1ccc(N2C(=O)CSC2c2ccc3c(c2)OCO3)cc1 (stereo not drawn)	CYP2C9 inh 69, CYP2C19 inhib 100
CCC(C)NC(=O)C1c2ccccc2C(=O)N1Cc1cc(OC)ccc1OC (stereo not drawn)	none
COc1ccc(C2C(C#N)=C(N)Oc3cc(C)n(CCN4CCOCC4)c(=O)c32)cc1OC (stereo not drawn)	none
O=C(CSc1ccc2ccccc2n1)NCCC1=CCCCC1	none (no result: CYP2C9 activ, CYP2C9 inh, CYP2C19 activ, CYP2C19 inhib)
Cc1ccc(NC(=O)COC(=O)c2ccc3c(c2)C(=O)N(CCc2ccccc2)C3=O)c(C)c1	none (no result: CYP2C9 activ, CYP2C9 inh, CYP2C19 activ, CYP2C19 inhib)
COc1cc(C(=O)NCc2ccc(C)cc2)ccc1OC(F)F	none (no result: CYP2C9 activ, CYP2C9 inh, CYP2C19 activ, CYP2C19 inhib)
Cc1cc(C)c(C)c(/C=C(/C#N)C(N)=S)c1C	CYP2C9 inh 65
CCN1C(=O)c2ccc(C(=O)NCc3ccc4c(c3)OCO4)cc2C1=O	none (no result: CYP2C9 activ, CYP2C9 inh, CYP2C19 activ, CYP2C19 inhib)
Cc1cccc(C(=O)O/N=C(\N)Cc2ccc([N+](=O)[O-])cc2)c1	CYP2C19 inhib 84
CN(c1ccc(C(=O)N2CCN(Cc3ccc4c(c3)OCO4)CC2)cc1)S(=O)(=O)c1ccccc1	CYP2C9 inh 94, CYP2C19 inhib 79
COc1ccc(CNC(=O)c2ccc(NC(=O)C3CCCO3)cc2)cc1 (stereo not drawn)	none
c1coc(CNCc2cccs2)c1	none (no result: CYP2C9 activ, CYP2C9 inh, CYP2C19 activ, CYP2C19 inhib)
c1c2c(cc3sc(N4CCOCC4)nc13)OCCO2	CYP2C19 inhib 87
CCC1Oc2ccc(C)cc2N(Cc2cccc(C)c2)C1=O (stereo not drawn)	none
Cc1ccc(S(=O)(=O)N2CCC(=O)N(C(CO)C(C)C)CC2)cc1 (stereo not drawn)	none (no result: CYP2C9 activ, CYP2C9 inh, CYP2C19 activ, CYP2C19 inhib)
CCCc1ccc2c(N)c(C#N)sc2n1	CYP2C19 inhib 90 (no result: Measles CPE)
Cc1cccc(N2CCN(C(=O)Cc3ccc(Br)cc3)CC2)c1C	CYP2C19 inhib 70
CC1=NN(C(=O)c2ccc(Cn3nc(C)c([N+](=O)[O-])c3C)o2)C(O)(C(F)(F)F)C1 (stereo not drawn)	none (no result: CYP2C9 activ, CYP2C9 inh, CYP2C19 activ, CYP2C19 inhib)
N#Cc1cnn(-c2ncnc3sc(-c4ccccc4)cc23)c1N	none
N#Cc1nc(COc2ccccc2Cl)oc1NCc1ccc(F)cc1	none
COc1ccc(CNC(N)=O)cc1	none (no result: CYP2C9 activ, CYP2C9 inh, CYP2C19 activ, CYP2C19 inhib)
Cc1nc(COC(=O)c2ccc(S(=O)(=O)N3CCCC3)cc2)cs1	CYP2C9 inh 90
Cc1ccc(-c2nc(C)sc2CC(=O)NCc2ccco2)cc1	CYP2C19 inhib 56
c1ccc(Oc2cccc(NC3=NCCC3)c2)cc1	none
COc1ccc(Nc2nc(N)nc(CSC(=S)N3CCN(c4ccccc4)CC3)n2)cc1	none (no result: CYP2C9 activ, CYP2C9 inh, CYP2C19 activ, CYP2C19 inhib)
CCOC(=O)Cn1nnnc1C(CC)N(Cc1cccs1)Cc1cc2ccc(OC)cc2[nH]c1=O (stereo not drawn)	CYP2C9 inh 91, CYP2C19 inhib 96
O=C(CN1C(=O)CC(c2ccco2)Sc2ccccc21)Nc1ccccc1F (stereo not drawn)	none (no result: CYP2C9 activ, CYP2C9 inh, CYP2C19 activ, CYP2C19 inhib)
CCOC(=O)Cc1cnc(NC(=O)NC(C(=O)OCC)(c2ccccc2)C(F)(F)F)s1 (stereo not drawn)	CYP2C19 inhib 53
O=C(Nc1ccn(Cc2ccc(Cl)cc2)n1)c1ccc2c(c1)OCO2	CYP2C9 inh 92, CYP2C19 inhib 91
CCC1CCCCN1C(=O)CSc1nnc(-c2ccc(OC)cc2)o1 (stereo not drawn)	CYP2C19 inhib 85
COc1ccccc1-n1cnnc1SC(C)C(=O)Nc1cccc([N+](=O)[O-])c1 (stereo not drawn)	none (no result: CYP2C9 activ, CYP2C9 inh, CYP2C19 activ, CYP2C19 inhib)
COc1ccccc1CNC(=O)c1ccc(S(=O)(=O)N(C)C)cc1	CYP2C19 inhib 73
Cc1cc(C(=O)OCn2nnc3ccccc3c2=O)c(C)o1	CYP2C19 inhib 53.2
CCC1=NN(C(=O)Cc2ccc(OC)cc2)C(O)(C(F)(F)F)C1 (stereo not drawn)	CYP2C19 inhib 52.8
O=C(c1cccc(S(=O)(=O)N2CCCC2)c1)N1CCN(c2ncccn2)CC1	none (no result: CYP2C9 activ, CYP2C9 inh, CYP2C19 activ, CYP2C19 inhib)
Nc1c(NCc2ccccc2)c(=O)[nH]c(=O)n1Cc1ccccc1	none
OCCN1CCN(c2nc(-c3ccccc3)c3cc(Cl)ccc3n2)CC1	Measles CPE 63
O=C(/C=C/c1cccs1)N1CCc2ccccc21	none (no result: CYP2C9 activ, CYP2C9 inh, CYP2C19 activ, CYP2C19 inhib)
COCC(=O)N(Cc1cc2cc(OC)ccc2[nH]c1=O)c1ccc(C)cc1	CYP2C9 inh 58.8
O=C(NC1CCCCCC1)c1nnc(Cc2ccc(Cl)cc2)o1	none (no result: CYP2C9 activ, CYP2C9 inh, CYP2C19 activ, CYP2C19 inhib)
O=C(OCc1nc2scc(-c3ccccc3)c2c(=O)[nH]1)c1cccc([N+](=O)[O-])c1	none (no result: CYP2C9 activ, CYP2C9 inh, CYP2C19 activ, CYP2C19 inhib)
Cc1nc2ccccc2n1CC(O)Cn1c2ccccc2c2ccccc21 (stereo not drawn)	CYP2C9 inh 78, CYP2C19 inhib 75
Cc1nc(CSc2nnc(Nc3cccc(C)c3C)s2)cs1	none (no result: CYP2C9 activ, CYP2C9 inh, CYP2C19 activ, CYP2C19 inhib)
COc1ccc(Cl)cc1NC(=O)CN(c1ccccc1)S(=O)(=O)N(C)C	CYP2C19 inhib 81.1
CCc1ccc(-c2ccc(C(=O)O)c(C)n2)cc1	none (no result: CYP2C9 activ, CYP2C9 inh, CYP2C19 activ, CYP2C19 inhib)
CC(C)CC(=O)NC(=S)Nc1nc(-c2cccc3ccccc23)cs1	CYP2C9 inh 57.2
CCCOc1ccccc1C1NC(=O)NC(C)=C1C(=O)OCCOC(C)C (stereo not drawn)	CYP2C9 inh 53, CYP2C19 inhib 56
Cn1nnnc1SCCOc1ccc(C#N)cc1	CYP2C19 inhib 62
O=C(Nc1ccccc1)C1CCN(c2nccs2)CC1	CYP2C19 inhib 85
O=C(CSc1nnc(-c2ccco2)n1CC1CCCO1)N1CCCCC1 (stereo not drawn)	CYP2C19 inhib 52
O=C(NNS(=O)(=O)c1ccc2ccccc2c1)NC1CCCCC1	Measles CPE 52 (no result: CYP2C9 activ, CYP2C9 inh, CYP2C19 activ, CYP2C19 inhib)
Cc1ccc(NC(=O)CSc2nnc(Cn3cnc4ccccc43)o2)cc1	CYP2C9 inh 65
O=C(CSCc1nc2ccccc2[nH]1)Nc1ccc(Oc2ccccc2)cc1	none (no result: CYP2C9 activ, CYP2C9 inh, CYP2C19 activ, CYP2C19 inhib)
